High-throughput results deposited in PubChem by National Center for Advancing Translational Sciences (NCATS).
NS1 function inh: influenza NS1 inhibition | Potency, µM (titrated, usually from 46.1 µM) | 270,000 tested, 0.4% active; calls by dose curve; also: actives are rising curves; nearly all actives have a fitted effect of over 50% in size
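Compounds were scored for reversing the slow growth caused by influenza A NS1 in S. cerevisiae, measured by optical density at 600 nm. Assay medium contained 2% galactose at pH 6.0; NS1-free yeast of the same strain were the positive control.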
Cycloheximide cs: affects cycloheximide protein synthesis inhibition readout, counter-screen; cell reporter, cycloheximide protein synthesis inhibition counterscreen; max response, %; 300,000 tested, 12% active; in the data active = max response mostly above about 13%, no sharp cut-off; inactive = mostly below about 14%; also: read at 38.3 µM for the half of the compounds with a filed dose
Pf growth 48h: P. falciparum growth inhibition at 48 hours (one generation); Potency, µM (series often up to 28.7 µM), most hits filed as inhibitors; P. falciparum luciferase growth in erythrocytes, 48 h; 310,000 tested, 5.9% active
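Luminescence readout; reporter = integrated firefly luciferase in P. falciparum. RBC culture at 2% hematocrit, 0.1% parasitemia final, 37 C/5% CO2; decreased signal taken as growth inhibition.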
Shiga toxin inh: inhibitors of Shiga toxin in Vero cells | 290,000 tested, 9.2% active | Vero cells, Shiga toxin protein synthesis inhibition reporter | AID 2315 | inhibition, % at 38.7 µM; in the data active = inhibition mostly above about 28%, no sharp cut-off; inactive = mostly below about 43%
Giardia FBPA inh: blocks Giardia fructose-bisphosphate aldolase activity; A8B2U2; purified Giardia FBPA; Potency, µM (top dose mostly 59.6 µM), most hits filed as inhibitors; 290,000 tested, 0.71% active; AID 2451; also: nearly all actives have a fitted effect of over 55% in size
Target sequence (A8B2U2 whole entry, looked up): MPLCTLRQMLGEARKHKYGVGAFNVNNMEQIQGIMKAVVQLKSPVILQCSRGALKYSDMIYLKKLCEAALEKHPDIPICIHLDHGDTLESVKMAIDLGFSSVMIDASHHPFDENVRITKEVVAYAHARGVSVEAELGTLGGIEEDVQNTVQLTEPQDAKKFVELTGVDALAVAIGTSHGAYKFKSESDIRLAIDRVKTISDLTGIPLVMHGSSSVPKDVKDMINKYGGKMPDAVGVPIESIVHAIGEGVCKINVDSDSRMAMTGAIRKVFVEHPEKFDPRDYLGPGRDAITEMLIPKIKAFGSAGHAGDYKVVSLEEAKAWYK
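40 nM FBPA preincubated 10 min at RT with compound (up to 57.5 uM final), then substrate plus GAPDH/TPI/NAD/arsenate coupling and diaphorase/resazurin added. Fluorescence read after 20 min at RT, 525/598 nm.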
Pf growth 96h: P. falciparum growth inhibition at 96 hours. Potency, µM (top dose mostly 28.7 µM), most hits filed as inhibitors. P. falciparum luciferase reporter growth, 96 h. 320,000 tested, 6.9% active
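Luminescence readout: decreased luciferase signal marks inhibited growth of reporter-expressing P. falciparum in infected red cells (2% hematocrit, 0.05% parasitemia final), exposed to compound two generations (96 h, 37 C, 5% CO2).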
Numbers stand for hits; – = inactive; ? = inconclusive; · = no result shown; [ ] = dose if it differs, or a comment. Hits are enriched below; roughly 21% of the tested compounds scored in any of these assays. Unless noted, calls follow the shape of the dose curve; as a rule, active = well fitted curve in the direction sought with a large enough effect; inconclusive = small, poorly fitted or top-dose-only effect, or another doubt; inactive = no such curve, though single readings can be large; an effect the other way counts as inactive or inconclusive.

SMILES	NS1 function inh	Cycloheximide cs	Pf growth 48h	Shiga toxin inh	Giardia FBPA inh	Pf growth 96h
COC(=O)[C@H](C)NC(=O)c1cc2c(cn1)[nH]c1ccccc12	–	15.2	–	–	–	–
CCN(CC)c1ccc(CC2C(=O)N(C)C(=O)N(C)C2=O)cc1	–	–	?	–	–	–
O=C(OCc1csc(-c2ccccc2)n1)c1cccs1	–	33.7	·	49.0	–	·
CC1CCC2C(=O)N3C(CCC(C)[C@H]3c3cccc(N4CCCC4=O)c3)C(=O)N2C1c1cccc(N2CCCC2=O)c1 (stereo partly specified)	·	·	·	·	–[12.9 µM]	·
CCOc1ccccc1C(=O)N(C)CC(=O)Nc1ccc(OC)cc1	–	–	–[0.00184 µM]	–	–	–
COc1ccc2oc(=O)c(-c3nc(C)cs3)cc2c1	–	31.8	–	44.6	–	–
O=C(O)COc1ccccc1/C=N/NC(=O)c1cccc(S(=O)(=O)N2CCOCC2)c1	·	–	–	–	?	–
COc1ccc(/C=C/C(=O)C(C)(C)C)cc1OC	–	16	–	–	–	?
O=C1/C(=C/c2cccc3ccccc23)CCCc2ccccc21	–	29.1	–	51.0	–	–
C=CCSc1ncc(-c2ccccc2)cn1	·	35	?	63	–	–
CCOc1ccc(OCC)c(NC(=O)CN2CCN(CC)CC2)c1	–	–	–	–	–	–
CN(CCc1nc2ccccc2[nH]1)Cc1nc(CC2CC2)no1	–	–	–	–	–	–
O=C(Cn1cc(C(F)(F)F)cc(Cl)c1=O)NCc1ccc(Cl)cc1	–	–	–	–	–	–
Cc1cc(N2CCN(C)CC2)nc2ccc(NC(=S)N3CCN(c4ccc(Cl)cc4)CC3)cc12	·	–	13µM	–	–	–
CC(CN(C)C)C(C)(O)Cc1ccc(Cl)cc1 (stereo unspecified)	·	–	–	–	–	–
N#Cc1c(-c2ccc(Cl)cc2)c2c([nH]c1=O)-c1ccccc1OC2	–	–	–	–	–	–
CC(C)[C@@]1(NC(=O)[C@@H]2C[C@H]3c4cccc5[nH]cc(c45)C[C@@H]3N(C)C2)O[C@]2(O)[C@H]3CCCN3C(=O)CN2C1=O	·	·	·	·	–	·
COc1ccc(-c2c3c(cc4ncn(Cc5ccccc5)c24)COC3=O)cc1	·	·	?	·	·	–
Cc1ccc(SC[C@H](CC(C)C)N2CCN(C)CCC2=O)cc1	–	38	–	84	–	–
COc1cccc(NC(=O)c2c(C)nn(-c3ccccc3)c2Cl)c1	–	19	–	–	–	4.7µM
CC1=NN(c2ccccc2)C(=O)C1N=Nc1ccc(S(N)(=O)=O)cc1 (stereo unspecified)	–	–	?	–	?	–
Cc1nc(SCC(=O)OCc2ccccc2)c(C#N)c(-c2ccccc2)c1C(=O)Nc1ccccc1	–	–	?	–	–	?
N#Cc1cccc(NC(=O)CNc2cccc(S(=O)(=O)N3CCCC3)c2)c1	·	·	10.4µM	·	·	?
CCOC(=O)N/N=C/c1c(C)nn(-c2ccccc2Cl)c1Cl	–	27	?	–	–	10µM
Cc1ccc(N2C(=O)c3cccc4cccc(c34)C2=O)cc1	–	–	–	–	–	–
SMILES	NS1 function inh	Cycloheximide cs	Pf growth 48h	Shiga toxin inh	Giardia FBPA inh	Pf growth 96h
COC(=O)c1ccc(C)c(NC(=O)c2nn(C)c(=O)c3ccccc23)c1	–	–	?	–	–	13µM
COc1ccc2nc(NC(=O)Nc3cccc4ccccc34)sc2c1	·	–	–	–	–	–
N#Cc1c(NCCCO)nc(NCc2ccccc2)c2c1CCN(Cc1ccccc1)C2	–	–	?	–	–	10µM
O=c1oc2ccccc2cc1-c1nnc(NCc2ccco2)s1	–	32.2	·	70.2	–	–
COc1cc(/C=C/C(=O)OCC(=O)N2CCCc3ccccc32)ccc1OC(F)F	·	·	–	·	·	–
COc1ccc(CN2CCN(C(=O)Cn3ncn4cccc4c3=O)CC2)c(OC)c1OC	–	–	–	–	–	?
CC(C)CC(NC(=O)C1CCCCC1)C(=O)NC(C)c1ccccc1 (stereo unspecified)	–	–	–	–	–	–
COc1cc(/C=C(\C#N)C(=O)Nc2cccc(C(=O)O)c2)ccc1OCc1ccc(F)cc1	–	25.4	–	61.5	–	–
O=C(Nc1ccc(F)cc1)c1oc2ccccc2c1NC(=O)C1CC1	–	–	?	–	·	–
Cc1ccc(NC(=O)C2CC3CCC2C3)c(Br)c1 (stereo unspecified)	–	32.6	–	82.6	–	–
COc1ccc(-c2ccc(-c3nnc(-c4cc(OC)ccc4OC)o3)cc2)cc1	–	–	–	–	–	–
O=C(Cc1ccccc1)Nc1nc2ccc(Cl)cc2c2nc(-c3ccco3)nn12	·	·	·	·	–	·
CSc1nc(C)cc(Nc2ccc(O)c(CN3CCCCC3)c2)n1	–	·	·	·	·	·
O=C1c2ccccc2C2=Nc3ccccc3SC(c3ccc(Cl)cc3)C12 (stereo unspecified)	–	–	0.52µM	–	–	–
O=C(CCN1C(=O)/C(=C/c2ccccc2)SC1=S)N[C@@H](CO)Cc1ccccc1	–	–	–	–	·	13µM
CCCCCCCCCCCCCCCC(N)=O	·	·	·	·	–	·
Cc1ccc(C)c2[nH]c(=O)c(C(c3nnnn3CCc3ccccc3)N3CCOCC3)cc12 (stereo unspecified)	–	–	?	–	–	–
S=C(Nc1ccc(Cl)c(Cl)c1)NC1CCN(Cc2ccccc2)CC1	–	–	4.1µM	–	–	?
CC(/C=C/c1ccco1)=N\NC(=O)c1cccc(Cl)c1	–	35	?	–	–	?
C=CCN1C(=O)c2ccc(C(=O)N(CC)CC(=O)Nc3cc(Cl)ccc3C)cc2C1=O	·	·	?	·	·	–
CCCCc1nc2cc(C(=O)NCc3ccccn3)ccc2o1	–	10	–	–	–	12µM
Cc1ccc(S(=O)(=O)n2cc(-c3ccccc3)c3ccccc32)cc1	·	·	2.62µM	·	·	?
Cc1ccc(NC(=O)CCS(=O)(=O)c2ccc3nc(C)sc3c2)cc1	–	–	–	–	–	–
C=C(C)CN(CC)C(=O)CN1C(=O)NC2(CCCc3ccccc32)C1=O (stereo unspecified)	–	–	–	–	·	–
CCOc1ccccc1N1CC(C(=O)Nc2ccccc2N2CCOCC2)CC1=O (stereo unspecified)	–	38	?	–	–	?
O=C(Nc1ccccc1N1CCN(c2ccccc2)CC1)C1CCCCC1	–	–	–	–	–	?
COc1ccc(/C=C/c2nnc(NC(=O)C(C)(C)C)s2)cc1	–	22	–	–	–	–
